Our source for the remaining NAD values is PubChem BioAssay.

Values without a mark were called inactive. Active and inactive are the calls of the source.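 How the source made its calls: active means compound whose remaining NAD level is above about 45 nM (limit read from the data); inactive means the rest.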 Positions of bridges follow the written chain, without caps; N, C: chain ends. Non-standard residues stand in square brackets, D forms with d. Residues, ends and D or L forms follow the SMILES beside them. ξ: configuration not given here. *: point of attachment. Heptanoyl(5-Me) = CCC(C)CCCC(=O)*; ξThr(3R) = C[C@@H](O)C(N)C(=O)O; dDab = NCC[C@@H](N)C(=O)O; Dab = NCC[C@H](N)C(=O)O

For this experiment, the target named is NAD(+) hydrolase SARM1 (Homo sapiens) (UniProt Q6SZW1). The experiment in a line: blocking NAD cleavage by SARM1 SAM-TIR – cell lysate, NAD-Glo luminescence (AID 1508614).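 Further: higher remaining NAD means stronger inhibition of SARM1 NADase.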 Conditions: SAM-TIR HEK293T lysate NADase, at 1 µM, active compounds read high.
NAD(+) hydrolase SARM1 (Homo sapiens), sequence (Q6SZW1 whole entry, looked up): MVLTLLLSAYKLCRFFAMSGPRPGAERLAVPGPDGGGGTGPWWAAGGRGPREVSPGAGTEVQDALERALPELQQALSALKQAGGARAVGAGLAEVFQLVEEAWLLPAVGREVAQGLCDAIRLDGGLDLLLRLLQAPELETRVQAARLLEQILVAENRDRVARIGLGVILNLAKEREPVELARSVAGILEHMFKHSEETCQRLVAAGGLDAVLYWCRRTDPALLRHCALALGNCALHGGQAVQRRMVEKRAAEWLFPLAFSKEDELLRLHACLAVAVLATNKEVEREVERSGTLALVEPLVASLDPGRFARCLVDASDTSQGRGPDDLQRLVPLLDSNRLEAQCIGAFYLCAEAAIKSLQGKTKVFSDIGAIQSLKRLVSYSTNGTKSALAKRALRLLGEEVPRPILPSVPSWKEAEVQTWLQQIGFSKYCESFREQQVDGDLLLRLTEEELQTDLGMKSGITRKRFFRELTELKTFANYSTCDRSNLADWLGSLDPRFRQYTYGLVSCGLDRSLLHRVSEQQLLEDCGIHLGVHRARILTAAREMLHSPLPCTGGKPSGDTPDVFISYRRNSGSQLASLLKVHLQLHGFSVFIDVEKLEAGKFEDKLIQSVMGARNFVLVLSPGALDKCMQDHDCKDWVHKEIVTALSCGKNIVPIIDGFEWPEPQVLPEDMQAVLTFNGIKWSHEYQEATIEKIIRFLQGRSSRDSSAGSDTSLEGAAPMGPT
For the molecule `CN(N=O)C(=O)N[C@@H](C=O)[C@@H](O)[C@H](O)[C@H](O)CO`, the remaining NAD is 10 nM.
In the case of `COc1ccc2nc([S@@](=O)Cc3ncc(C)c(OC)c3C)[nH]c2c1` it was 10 nM; in that of `CCCCCCCCCC(=O)N[C@@H](Cc1c[nH]c2ccccc12)C(=O)N[C@@H](CC(N)=O)C(=O)N[C@@H](CC(=O)O)C(=O)N[C@@H]1C(=O)NCC(=O)N[C@@H](CCCN)C(=O)N[C@@H](CC(=O)O)C(=O)N[C@H](C)C(=O)N[C@@H](CC(=O)O)C(=O)NCC(=O)N[C@H](CO)C(=O)N[C@@H]([C@H](C)CC(=O)O)C(=O)N[C@@H](CC(=O)c2ccccc2N)C(=O)O[C@@H]1C`, 10 nM.
As for `CC(=O)N1CCN(c2ccc(OC[C@@H]3CO[C@@](Cn4ccnc4)(c4ccc(Cl)cc4Cl)O3)cc2)CC1`, the figure is 10 nM.
On to `O=C(O[C@H]1CN2CCC1CC2)N1CCc2ccccc2[C@@H]1c1ccccc1`, for which the remaining NAD was 10 nM.
As to `C#C[C@]1(OC(C)=O)CC[C@H]2[C@@H]3CCC4=C/C(=N\O)CC[C@@H]4[C@H]3CC[C@@]21CC`, the remaining NAD was 10 nM.
In the case of `Cc1ccc2c(Br)cc(Br)c(OC(=O)c3ccccc3)c2n1` it was 10 nM; in that of `CC1/C=C/C=C/C=C/C=C/C=C/C=C/C=C/C(OC2O[C@H](C)[C@@H](O)[C@H](N)[C@@H]2O)CC(O)C(C(=O)O)C(O)CC(=O)CC(O)CC(O)CC(O)CC(=O)CCCC(=O)CC(=O)OC1C(C)CC(C)C(O)CC(=O)c1ccc(N)cc1` (stereo not given in full), 10 nM.
Regarding `CCCCCCCCCC[N+](C)(C)Cc1ccccc1`, the remaining NAD is 10 nM.
As for `Cn1c2ncnc-2c(O)n(C)c1=O`, the figure is 10 nM; as for `CCCCCCCCCCCCCCCC(=O)OC[C@H](O)[C@H]1OC(=O)C(O)=C1O`, 10 nM; as for `CO[C@H]1C[C@H](O[C@H]2[C@H](C)O[C@@H](O[C@@H]3/C(C)=C/C[C@@H]4C[C@@H](C[C@]5(C=C[C@H](C)[C@@H](C6CCCCC6)O5)O4)OC(=O)[C@@H]4C=C(C)[C@@H](O)[C@H]5OC/C(=C\C=C\[C@@H]3C)[C@]54O)C[C@@H]2OC)O[C@@H](C)[C@@H]1O`, 10 nM.
As for `O=C(O)[C@H](O)[C@@H](O)[C@H](O)[C@H](O)CO`, the figure is 10 nM; as for `COc1cc(/C=C/C(=O)N2CCCCCCC2)cc(OC)c1OC`, 10 nM; as for `CC(=O)c1ccc2c(c1)N(CCCN1CCN(CCO)CC1)c1ccccc1S2`, 10 nM.
As for `Nc1ccc(S(=O)(=O)[O-])cc1.Nc1ccc(S(=O)(=O)[O-])cc1.O.O.O.O.[Zn+2]`, the figure is 10 nM.
For `Nc1ncnc(Nc2ccc(Cl)cc2)n1`, the remaining NAD was 10 nM.
For `CC(C)CC(NC(=O)C(C)NC(=O)CNC(=O)C(NC=O)C(C)C)C(=O)NC(C)C(=O)NC(C(=O)NC(C(=O)NC(C(=O)NC(Cc1c[nH]c2ccccc12)C(=O)NC(CC(C)C)C(=O)NC(Cc1c[nH]c2ccccc12)C(=O)NC(CC(C)C)C(=O)NC(Cc1c[nH]c2ccccc12)C(=O)NC(CC(C)C)C(=O)NC(Cc1c[nH]c2ccccc12)C(=O)NCCO)C(C)C)C(C)C)C(C)C` (stereo not given), the remaining NAD is 10 nM.
As for `OC[C@@H](O)[C@@H](O)CO`, the figure is 10 nM; as for `C[C@]12CC[C@@H]3c4ccc(O)cc4CC[C@H]3[C@@H]1C[C@H](O)[C@@H]2O`, 48 nM (active).
On to `CC1(C)C2CCC1(CS(=O)(=O)O)C(=O)C2=Cc1ccc(C=C2C(=O)C3(CS(=O)(=O)O)CCC2C3(C)C)cc1`, for which the remaining NAD was 10 nM.
Consider `CCOC(=S)SSC(=S)OCC`, for which the remaining NAD is 10 nM.
As for `Cc1ncc(COP(=O)([O-])[O-])c(CN(CCN(CC(=O)[O-])Cc2c(COP(=O)([O-])[O-])cnc(C)c2[O-])CC(=O)[O-])c1[O-].[H+].[H+].[H+].[Mn+2].[Na+].[Na+].[Na+]`, the figure is 10 nM.
Turning to `CC/C=C\C/C=C\C/C=C\C/C=C\C/C=C\C/C=C\CCC(=O)OCC` (tested in a mixture with another compound), the remaining NAD was 10 nM.
In the case of `CCCCCCCCCC(=O)N[C@H]1[C@H](Oc2c3cc4cc2Oc2ccc(cc2Cl)[C@@H](O[C@@H]2O[C@H](CO)[C@@H](O)[C@H](O)[C@H]2NC(C)=O)[C@@H]2NC(=O)[C@H](NC(=O)[C@@H]4NC(=O)[C@H]4NC(=O)[C@@H](Cc5ccc(c(Cl)c5)O3)NC(=O)[C@@H](N)c3ccc(O)c(c3)Oc3cc(O)cc4c3)c3ccc(O)c(c3)-c3c(OC4O[C@H](CO)[C@@H](O)[C@H](O)[C@@H]4O)cc(O)cc3[C@@H](C(=O)O)NC2=O)O[C@H](CO)[C@@H](O)[C@@H]1O` (stereo not given in full) it was 10 nM.
`C/C=C(\C)C(=O)OC1[C@H](OC(C)=O)C2(CO)C(CC1(C)C)C1=CCC3C4(C)CCC(O[C@@H]5O[C@H](C(=O)O)[C@@H](O[C@@H]6O[C@H](CO)[C@@H](O)[C@H](O)[C@H]6O)[C@H](O)[C@H]5O[C@H]5O[C@H](CO)[C@@H](O)[C@H](O)[C@H]5O)[C@](C)(CO)C4CCC3(C)[C@]1(C)C[C@H]2O` (stereo not given in full): the remaining NAD is 10 nM.
As for `CC(=O)OCC(=O)[C@@]1(O)CC[C@H]2[C@@H]3CCC4=CC(=O)C=C[C@]4(C)[C@@]3(Cl)[C@@H](Cl)C[C@@]21C`, the figure is 10 nM.
Take `Oc1ccc(Cl)c2c1CCC2`: the remaining NAD is 10 nM.
In the case of `CC1(C)S[C@@H]2[C@H](N3C(=O)[C@@H](c4ccccc4)NC3(C)C)C(=O)N2[C@H]1C(=O)O` it was 10 nM; in that of `CCC(=O)OCC(=O)[C@@]1(OC(=O)CC)[C@H](C)C[C@H]2[C@H]3[C@H]([C@@H](O)C[C@@]21C)[C@@]1(C)C=CC(=O)C=C1C[C@H]3Cl`, 10 nM; in that of `C[C@H]1C[C@H]2[C@@H]3CCC4=CC(=O)C=C[C@]4(C)[C@@]3(F)[C@@H](O)C[C@]2(C)[C@@]1(O)C(=O)COP(=O)(O)O`, 10 nM.
Consider `NC(=O)[C@@H]1CCCN1C(=O)[C@H](Cc1cnc[nH]1)NC(=O)[C@@H]1CCC(=O)N1`, for which the remaining NAD was 10 nM.
In the case of `CCCCCCOC(=O)/N=C(\N)c1ccc(NCc2nc3cc(C(=O)N(CCC(=O)OCC)c4ccccn4)ccc3n2C)cc1` it was 10 nM.
In the case of `CCC(=O)Oc1ccc2c(c1)CC[C@@H]1[C@@H]2CC[C@]2(C)[C@@H](OC(=O)CC)CC[C@@H]12` it was 10 nM; in that of `CC(=O)O[C@@H]1C[C@@H]2CC[C@@]1(C)C2(C)C`, 10 nM; in that of `S=C1SCN(Cc2ccccc2)CN1Cc1ccccc1`, 10 nM.
Take `C[C@@H]1O[C@@H]1P(=O)(O)O`: the remaining NAD was 10 nM.
As for `CCC(C)CCCC(=O)N[C@@H](CCN)C(=O)N[C@H](C(=O)N[C@@H](CCN)C(=O)N[C@H]1CCNC(=O)C([C@@H](C)O)NC(=O)[C@@H](CCN)NC(=O)[C@H](CCN)NC(=O)[C@@H](CC(C)C)NC(=O)[C@@H](CC(C)C)NC(=O)[C@H](CCN)NC1=O)[C@@H](C)O` (stereo partly drawn) ({Heptanoyl(5-Me)}-[Dab]T[Dab][Dab][Dab][dL][dL][Dab][dDab][ξThr(3R)]; lactam 4-C), the figure is 10 nM; as for `C=C(C)[C@H]1CC=C(C)CC1`, 10 nM; as for `Cc1cc2nc3c(=O)[nH]c(=O)nc-3n(C[C@H](O)[C@H](O)[C@H](O)COP(=O)(O)O)c2cc1C`, 10 nM.
